The values below come from PubChem BioAssay (NCATS).

Each structure is given as a SMILES string. Values joined by “and” are separate entries in the source; they are usually repeats but may differ in a detail not shown here. Identical values can stand only once. Values without a mark were called inactive. Results filed as inconclusive are left out. Active and inactive are the calls of the source. Unless noted, calls follow the shape of the dose curve; as a rule, active = well fitted curve in the direction sought with a large enough effect; inconclusive = small, poorly fitted or top-dose-only effect, or another doubt; inactive = no such curve, though single readings can be large; an effect the other way counts as inactive or inconclusive.

A short description of assay [1]: Cell Viability - BJ (AID 421; calls by dose curve;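 also: potency is read from the fitted curve at half-maximal effect; cells exposed to compound for 40 hours at 37 °C before readout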). The note with it: BJ fibroblast viability, qHTS. In a few lines: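 Cytotoxicity in human BJ foreskin fibroblasts is scored as loss of cellular ATP after a 40-hour exposure, measured by luciferase luminescence. Controls are DMSO and 100 uM tamoxifen.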
(Quantitative high-throughput screening tests each substance at several concentrations.)

Assay [2] in a line: Cell Viability - Jurkat (AID 426;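 active = dose-dependent loss of cell ATP signal giving a full or clear fitted curve, ranked by lower potency value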; also: potency is read from the fitted curve at half-maximal effect). The note with it: qHTS. In a few lines: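 Jurkat (clone E6-1, human T-cell leukemia) cells, 5000/well in complete medium, were exposed to compound for 40 hr at 37 °C. Viability was read as intracellular ATP by CellTiter-Glo luminescence; AC50 came from Hill fits of concentration-response data.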
Assay [3] can be described thus: Cell Viability - Hek293 (AID 427;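 active = compounds whose dose-response curve shows a full or clear partial loss of cell viability, called from curve shape rather than a numeric limit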;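 also: potency is read from the fitted curve at half-maximal effect; cells exposed to compound for 40 hours at 37 °C before reading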). The settings on record: qHTS. The gist of the method:
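qHTS, human embryonic kidney (adenovirus-transformed) cells; 40 hr cpd, 37 °C; CellTiter-Glo ATP luminescence. Norm: DMSO = 0, 100 uM tamoxifen = 100% inhibition. Hill-fit AC50.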

The nature of assay [4]: Cell Viability - HepG2 (AID 433; calls by dose curve;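 also: potency is read from the fitted curve at half-maximal effect; potency for ATP loss meaning cytotoxicity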). The settings on record: qHTS. The gist of the method: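 Cytotoxicity read as ATP loss (CellTiter-Glo luminescence) after 40 hr compound exposure of HepG2, 1500 cells/well, 37 °C. AC50 by Hill equation; 0% set by DMSO, 100% inhibition by 100 uM tamoxifen.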
Assay [5] is described as follows: Cell Viability - MRC5 (AID 434; calls by dose curve;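 also: potency is read from the fitted curve at half-maximal effect; potency reflects cytotoxicity seen as loss of intracellular ATP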). The note with it: MRC5 lung fibroblast viability, qHTS. The gist of the method:
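MRC5 normal human lung fibroblasts, 1500 cells/well, exposed to compound for 40 hr at 37 C. Cellular ATP was read by CellTiter-Glo luminescence; data normalized to DMSO and 100 uM tamoxifen, with AC50 from Hill fits.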

The nature of assay [6]: Cell Viability - SK-N-SH (AID 435; calls by dose curve; also: potency is read from the fitted curve at half-maximal effect). The settings on record: SK-N-SH neuroblastoma cell viability qHTS. In a few lines:
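qHTS cytotoxicity: CellTiter-Glo ATP luminescence after 40 h compound exposure of human neuroblastoma SK-N-SH cells at 37 °C. AC50 derived by Hill-equation fitting, with DMSO as basal and 100 uM tamoxifen as full inhibition.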

A short description of assay [7]: Cellular Toxicity (caspase-3) HepG2 (AID 654).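 Also: cells exposed to compound for 16 hours before reading; 0% = DMSO alone and 100% = caspase signal from 100 µM tamoxifen.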 The settings on record: HepG2 caspase-3 activation, luminescence, 0% = DMSO only, 100% = tamoxifen; series mostly up to 92.2 µM. In a few lines:
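HepG2 cells (1500/well) in complete medium were treated with compounds for 16 hr at 37 °C. Caspase-3/7 activity was then read as luminescence from peptide-aminoluciferin cleavage. AC50 came from Hill fits, normalized to DMSO and 100 uM tamoxifen.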

Assay [8] is described as follows: Cellular Toxicity (caspase-3) BJ (AID 658). The settings on record: BJ fibroblasts, luminescence, normalized: DMSO 0%, staurosporine 100%; series mostly up to 91.7 µM. In a few lines: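 BJ human foreskin fibroblasts, 1000 cells/well, treated 16 hours at 37 °C in complete medium; caspase 3/7 activity by Caspase-Glo luminescence after 1 hr at room temperature. Normalized to DMSO and 10 uM staurosporine; AC50 from Hill fits.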

Assay [9] can be described thus: Cellular Toxicity (caspase-3) MRC-5 (AID 659). The settings on record: MRC-5 cells, luminescence, normalized: DMSO 0%, 10 µM staurosporine 100%; series mostly up to 91.7 µM. In a few lines: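 MRC-5 human normal lung fibroblasts, 1500 cells/well, treated 16 h at 37 °C in complete medium. Caspase 3/7 measured by Caspase-Glo luminescence after 1 h at room temperature. Normalized to DMSO and 10 uM staurosporine; AC50 from Hill fit.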

Assay [10] in a line: Cellular Toxicity (caspase-3) Hek293 (AID 664).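 Also: cells exposed to compound for 16 h at 37 °C before readout.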 The settings on record: HEK293 caspase-3 activation, DMSO = 0%, 100 µM tamoxifen = 100%; at 92.2 µM (top of the series). The gist of the method: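 HEK293 cells were exposed to compounds in complete medium for 16 hr at 37 °C, then caspase-3/7 activity was read by Caspase-Glo 3/7 luminescence after 20 min at room temperature. Data normalized to DMSO and 100 uM tamoxifen; AC50 from Hill fits.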

Assay [11] is described as follows: Cellular Toxicity (caspase-3) N2a (AID 665).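 Also: compound exposure lasted 16 h at 37 °C before readout.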 The note with it: N2a cells, luminescence, normalized: DMSO 0%, 10 µM staurosporine 100%; series mostly up to 92.2 µM. In a few lines: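 Mouse N2a neuroblastoma cells (1500/well) were treated with compounds for 16 h at 37 °C, then caspase-3/7 activity was read by Caspase-Glo luminescence after 1 h at room temperature. Data were normalized to DMSO and 10 uM staurosporine; AC50 from Hill fits.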

Assay [12] is described as follows: Cellular Toxicity (caspase-3) NIH 3T3 (AID 666).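 Also: caspase signal read after 16 h compound exposure; 0% = DMSO basal and 100% = 100 µM tamoxifen stimulation.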 The settings on record: NIH 3T3 caspase-3 activation, apoptosis/toxicity; series mostly up to 92.2 µM. In a few lines: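 Mouse NIH 3T3 fibroblasts (1000 cells/well) were treated with compound for 16 hr at 37°C in complete medium; caspase-3/7 activity was read by Caspase-Glo luminescence. Normalized to DMSO and 100 uM tamoxifen; AC50 from Hill fits.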

Assay [13] can be described thus: MultiTox-Fluor Cytotoxicity Assay - LYMP1-001 - Dead Cells (AID 946). The note with it: LYMP1-001 lymphoblastoid cells, dead-cell protease fluorescence; series mostly up to 92.2 µM. In a few lines: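 Seed 2500 LYMP1-001 cells/well, incubate 5 hr at 37 C; add compound, 16 hr at 37 C; add MultiTox-Fluor reagent, 60 min RT; read dead-cell fluorescence Ex/Em=485/520. Normalize to DMSO and 15 uM tetraoctylammonium bromide.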

Assay [14] is described as follows: MultiTox-Fluor Cytotoxicity Assay - LYMP1-002 - Live Cells (AID 955). Also: % is scaled to controls: 0 for no effect and ±100 for the full control effect. The settings on record: LYMP1-002 lymphoblastoid live-cell protease fluorescence viability; series mostly up to 46.1 µM. The gist of the method: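 Human lymphoblastoid LYMP1-002 cells, 2500/well in complete medium, rested 5 hr at 37 C, then exposed to compounds for 16 hr at 37 C. Live-cell protease cleavage of GF-AFC read by fluorescence (Ex/Em 405/510) after 60 min at room temperature; AC50 from Hill fits.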

The nature of assay [15]: MultiTox-Fluor Cytotoxicity Assay - LYMP1-003 - Dead Cells (AID 961). Also: nearly all actives have a fitted effect of over 70% in size. The settings on record: LYMP1-003 lymphoblastoid cells, dead-cell protease fluorescence; series mostly up to 92.2 µM. The gist of the method:
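LYMP1-003 lymphoblastoid, 2500 cells/well, 5 hr settle then 16 hr cpd at 37 C; MultiTox-Fluor reagent 60 min RT; Ex/Em 485/520 dead-cell signal; norm. DMSO = 0%, 15 uM tetraoctylammonium bromide = 100%; Hill AC50.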

The nature of assay [16]: Cell Viability - LYMP2-008 (AID 980). Also: nearly all actives have a fitted effect of over 60% in size. Also: potency is read from the fitted curve at half-maximal effect. The settings on record: LYMP2-008 lymphoblastoid cell viability, qHTS; series mostly up to 92.2 µM. The gist of the method:
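Human lymphoblastoid cells (2500/well) were plated, held 5 hr at 37 C, then exposed to compounds for 24 hr at 37 C in complete medium. Intracellular ATP was read by CellTiter-Glo luminescence; AC50 from Hill-fitted concentration-response.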

Assay [17] is described as follows: Cell Viability - LYMP1-002 - Assay at 24 hr (AID 993). Also: % is scaled to controls: 0 for no effect and ±100 for the full control effect. The note with it: LYMP1-002 lymphoblastoid cells viability; series mostly up to 92.2 µM. In a few lines: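 Human lymphoblastoid LYMP1-002 cells, 2500/well in complete medium, were treated with compounds for 24 h at 37 C; intracellular ATP was read by CellTiter-Glo luminescence. AC50 values came from Hill-equation fits of qHTS concentration-response data.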

The nature of assay [18]: qHTS Assay for Identification of Small Molecule Inducers of Hypoxia Response (AID 2120; active = well fitted curve in the direction sought with a large enough effect in the signal ratio, with a control signal flat, not every such curve was filed as active; the % refers to the signal ratio; also: 0% is about no effect). The settings on record: hypoxia response reporter cells, beta-lactamase ratio readout; series mostly up to 104 µM. In a few lines: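 HRE-beta-lactamase reporter in CellSensor HRE-bla ME-180 cells, 2500 cells/well in Opti-MEM with 0.5% dialyzed FBS; compounds tested as titration series, 17 h at 37 degrees C. CCF4 substrate 2.5 h at room temperature; AC50 from 460/530 nm ratio.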

Assay [19] concerns the target Peroxisome proliferator-activated receptor alpha (Homo sapiens) (UniProt Q07869). The assay is described as follows: qHTS assay for small molecule agonists of the peroxisome proliferator-activated receptor alpha (PPARalpha) signaling pathway (AID 651778). Also: % of control where 0% means no effect. The note with it: PathHunter PPARalpha complementation, chemiluminescence, 6 h; stronger effect = higher value. The gist of the method: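 Enzyme-fragment complementation assay in which ligand-bound PPARalpha translocates and forms an active enzyme that generates chemiluminescence. Cells were plated overnight, exposed to compound for 6 hr at 37 C, and then given detection reagent for 60 min at room temperature.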

Assay [20] can be described thus: qHTS assay for cell viability of the p53RE-bla HCT-116 cell line (AID 743292). Also: % is scaled to controls: 0 for no effect and ±100 for the full control effect; nearly all actives have a fitted effect of over 55% in size. The note with it: p53RE-bla HCT-116 viability, ATP luminescence, 16 h; series mostly up to 95 µM. In a few lines: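 CellSensor p53RE-bla HCT-116 cells, 4,000/well, preincubated 5 h at 37 C, then exposed to compounds in DMSO for 16 h at 37 C. Viability read as CellTiter-Glo luminescence (intracellular ATP) after 30 min at room temperature.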

Chain of Peroxisome proliferator-activated receptor alpha (Homo sapiens) (Q07869 whole entry, looked up, the tested form may be a part): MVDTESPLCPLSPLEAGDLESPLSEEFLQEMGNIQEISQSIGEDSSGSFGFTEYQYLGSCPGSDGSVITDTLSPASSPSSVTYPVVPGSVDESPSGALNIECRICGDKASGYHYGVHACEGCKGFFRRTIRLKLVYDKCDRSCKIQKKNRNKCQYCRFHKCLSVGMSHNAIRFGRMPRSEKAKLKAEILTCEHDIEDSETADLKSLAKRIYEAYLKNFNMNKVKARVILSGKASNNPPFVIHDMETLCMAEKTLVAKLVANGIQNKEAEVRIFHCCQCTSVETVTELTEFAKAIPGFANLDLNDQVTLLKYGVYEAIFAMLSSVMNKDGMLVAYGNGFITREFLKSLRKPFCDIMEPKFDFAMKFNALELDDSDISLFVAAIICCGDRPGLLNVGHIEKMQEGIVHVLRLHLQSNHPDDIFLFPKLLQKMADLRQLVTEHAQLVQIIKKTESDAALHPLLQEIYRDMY

Turning to `[N-]=[N+]=[N-]`, the Potency in assay [1], in assay [2], in assay [3], in assay [4], in assay [5] and in assay [6] was above 92 µM throughout. The call in assay [7], in assay [8], in assay [9], in assay [11], in assay [13] and in [14] was inactive. In addition, in assay [10], the caspase-3 activation is -2.5%. Besides, the Potency result in assay [12], in assay [15], in [16], in assay [17], in [18] and in [20] was “inactive” each time. Besides, the max response in assay [19] is -3.11%.
`CC(C)(C)C(O)(CCc1ccc(Cl)cc1)Cn1cncn1` (centres undefined): the Potency in [1], in [2], in assay [3], in [4], in [5] and in [6] was above 92 µM in each case. In addition, the result in assay [7], in assay [8], in assay [9], in assay [11], in [13] and in assay [14] was inactive. The caspase-3 activation in [10] is 3.2%. Further, the Potency result in assay [12], in [15], in assay [16], in assay [17], in assay [18] and in assay [20] was “inactive” in each case. Moreover, in assay [19], the max response is -3.73% and 1.11%.
For the compound `CCOP(=S)(OCC)Oc1nc(Cl)c(Cl)cc1Cl`, the Potency in [1], in assay [2], in assay [3], in assay [4], in assay [5] and in assay [6] was above 92 µM each time. For the same compound, the compound was called inactive in [7], in assay [8], in assay [9], in assay [11], in assay [13] and in [14]. Moreover, the caspase-3 activation in assay [10] was 2.26%. Also, the Potency result in assay [12], in assay [15], in [16], in assay [17], in [18] and in assay [20] was “inactive” in each case. Further, the max response in assay [19] was 0.508% [middle of 4 runs].
On to `Nc1cccc2ccccc12`, for which the Potency was above 92 µM in [1]; 33 µM (active) in assay [2]; above 92 µM in [3]; above 92 µM in assay [4]; above 92 µM in [5]; above 92 µM in assay [6]. Further, the Potency in [16] was 39.8 µM (active). Also, the outcome in assay [7], in assay [8], in assay [9], in assay [11], in assay [13] and in [14] was inactive. Further, the caspase-3 activation in assay [10] was 156% (active). Besides, the Potency result in [12], in [15], in assay [17], in assay [18] and in [20] was “inactive” in each case. For the same compound, the max response in assay [19] is -2.99%.
Turning to `Nn1cnnc1`, the Potency in [1], in assay [2], in assay [3], in [5] and in assay [6] was above 92 µM each time. Moreover, the compound was called inactive in assay [7], in assay [8], in assay [9], in assay [11], in assay [13] and in assay [14]. The caspase-3 activation in [10] was 0.966%. The Potency result in assay [12], in assay [15], in assay [16], in assay [17], in [18] and in assay [20] was “inactive” each time. The max response in [19] was -0.452%.
